The values that follow come from PubChem BioAssay AID504340 (NMMLSC, 2011).

Each structure is given as a SMILES string. Values without a mark were called inactive.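 How the source made its calls: active means GFP response above 150% of the DMSO control; inconclusive means Under 70 cell events counted for a yeast strain; inactive means the rest.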

The assay in a line: yeast TOR pathway CIT2-GFP reporter retest – flow cytometry, third cherry pick, single plex, confirmation (AID 504340).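 Further: median GFP fluorescence over all cells with no mother versus daughter split; sample signal as a ratio to the plate DMSO mean so 100% equals DMSO.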 As to conditions: S. cerevisiae CIT2-GFP strain, 3 h, at 10 µM, stronger effect = higher value.
`CN1CCN(c2ncnc3ccc(Br)cc23)CC1`: the GFP response vs DMSO is 103%. Turning to `CN(C)C(=O)Oc1ccc(Cl)c2cccnc12`, the GFP response vs DMSO was 104%. With `CCN1CCN(c2ncnc3ccc(Br)cc23)CC1` the figure was 109%. Take `Cc1ccc2c(c1N)C(=O)c1ccccc1C2=O`: the GFP response vs DMSO was 109%. `CN(C)C(=O)Oc1ccnc2cc(Cl)ccc12`: the GFP response vs DMSO was 106%. Turning to `C/C(O)=C(\C#N)C(=O)Nc1cc(Br)ccc1Br`, the GFP response vs DMSO was 116%.
